# Results from PubChem BioAssay.
# Calls of active or inactive are those of the source.
# Columns and labels:
# [1] = system: PRMT1 (protein arginine N-methyltransferase 1); assay: small molecules binding arginine methyltransferase PRMT1 – biochemical, small-molecule microarray, 635 nm fluorescence, primary screen (AID 1088); conditions: higher = more signal;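 further: binding of Prmt1 protein to compounds spotted on small-molecule microarray slides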
# [2] = growth effects on S. cerevisiae YJM789 – YJM789 clinical isolate, OD600, 24 h, basal, primary screen (AID 1089); conditions: higher = more signal, called active from +8 up or from −8 down;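 further: growth of clinical yeast isolate S. cerevisiae YJM 789 seeded 1000 cells per well; test concentration not given here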
# [3] = S. pombe growth modifiers, basal conditions – strain 972, OD600, 24 h, no modulator, primary screen (AID 1090);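 further: basal condition with compound alone and no growth modifier present; test concentration not given here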; conditions: S. pombe 972 growth, higher = more signal, called active from +8 up or from −8 down
# [4] = budding yeast growth modifiers under rapamycin – strain BY4716, OD600, 96 h, primary screen (AID 1091); further: test concentration not given here; conditions: S. cerevisiae BY4716 + rapamycin, higher = more signal, called active from +8 up or from −8 down
# [5] = biological target: Torsin-1A-interacting protein 2 (Homo sapiens) (UniProt Q8NFQ8); assay: small molecules binding lysate-expressed LULL1 – cell lysate, human LULL1 lysate, 635/667 nm fluorescence, primary screen (AID 1092); conditions: small-molecule microarray, hLULL1 lysate binding, 635 nm fluorescence; higher = more signal;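 further: probe is lysate of COS7 cells overexpressing human LULL1; score merges per-feature 667 nm fluorescence with signal-to-noise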
# [6] = optical density change of DRC41 E. coli – strain DRC41, OD650, 24 h, E. coli filamentation project, primary screen (AID 1093);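 further: MC1000 strain lacking acrAB efflux and sulA so SOS filamentation is blocked; test concentration not given here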; conditions: E. coli DRC41 growth, higher = more signal, called active from +8 up or from −8 down
# [7] = probe aLefty2 binding to arrayed compounds – biochemical, biotinylated probe, 635/667 nm fluorescence, primary screen (AID 1094); conditions: small-molecule microarray, higher = more signal;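 further: score merges spot fluorescence near 667 nm with spot signal-to-noise ratio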
# [8] = system: Noggin (protein binding on small-molecule microarray); assay: small molecules binding Noggin protein – biochemical, 635/667 nm fluorescence, primary screen (AID 1095); conditions: 635 nm fluorescence, higher = more signal;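 further: score merges 667 nm feature fluorescence with signal to noise over triplicate slides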
# [9] = biological target: Neurogenic locus notch homolog protein 3 (Homo sapiens) (UniProt Q9UM47); assay: small molecules binding NOTCH3 protein – biochemical, 635/667 nm fluorescence, primary screen (AID 1096); conditions: small-molecule microarray, 635 nm fluorescence, higher = more signal
# [10] = probe aEGFR binding to arrayed compounds – biochemical, biotinylated probe, 635/667 nm fluorescence, primary screen (AID 1097); conditions: small-molecule microarray, higher = more signal;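 further: probe is a biotinylated anti-EGFR antibody binding compounds printed on slides; score combines fluorescence near 667 nm and signal to noise of each spot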
# Sequence of Torsin-1A-interacting protein 2 (Homo sapiens) (Q8NFQ8 whole entry, looked up): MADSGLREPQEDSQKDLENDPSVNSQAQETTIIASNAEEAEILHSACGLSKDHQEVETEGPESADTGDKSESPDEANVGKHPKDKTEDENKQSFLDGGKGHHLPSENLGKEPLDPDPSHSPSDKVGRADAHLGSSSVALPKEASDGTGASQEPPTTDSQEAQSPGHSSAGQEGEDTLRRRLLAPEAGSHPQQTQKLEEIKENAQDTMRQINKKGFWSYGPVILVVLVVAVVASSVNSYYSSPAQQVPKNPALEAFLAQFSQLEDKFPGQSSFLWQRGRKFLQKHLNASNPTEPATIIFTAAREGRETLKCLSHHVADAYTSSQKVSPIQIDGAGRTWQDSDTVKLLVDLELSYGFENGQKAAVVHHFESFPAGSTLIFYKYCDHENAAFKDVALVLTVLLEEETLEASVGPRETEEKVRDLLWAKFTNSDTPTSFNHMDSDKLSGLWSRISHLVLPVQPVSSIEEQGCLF
# Sequence of Neurogenic locus notch homolog protein 3 (Homo sapiens) (Q9UM47 whole entry, looked up): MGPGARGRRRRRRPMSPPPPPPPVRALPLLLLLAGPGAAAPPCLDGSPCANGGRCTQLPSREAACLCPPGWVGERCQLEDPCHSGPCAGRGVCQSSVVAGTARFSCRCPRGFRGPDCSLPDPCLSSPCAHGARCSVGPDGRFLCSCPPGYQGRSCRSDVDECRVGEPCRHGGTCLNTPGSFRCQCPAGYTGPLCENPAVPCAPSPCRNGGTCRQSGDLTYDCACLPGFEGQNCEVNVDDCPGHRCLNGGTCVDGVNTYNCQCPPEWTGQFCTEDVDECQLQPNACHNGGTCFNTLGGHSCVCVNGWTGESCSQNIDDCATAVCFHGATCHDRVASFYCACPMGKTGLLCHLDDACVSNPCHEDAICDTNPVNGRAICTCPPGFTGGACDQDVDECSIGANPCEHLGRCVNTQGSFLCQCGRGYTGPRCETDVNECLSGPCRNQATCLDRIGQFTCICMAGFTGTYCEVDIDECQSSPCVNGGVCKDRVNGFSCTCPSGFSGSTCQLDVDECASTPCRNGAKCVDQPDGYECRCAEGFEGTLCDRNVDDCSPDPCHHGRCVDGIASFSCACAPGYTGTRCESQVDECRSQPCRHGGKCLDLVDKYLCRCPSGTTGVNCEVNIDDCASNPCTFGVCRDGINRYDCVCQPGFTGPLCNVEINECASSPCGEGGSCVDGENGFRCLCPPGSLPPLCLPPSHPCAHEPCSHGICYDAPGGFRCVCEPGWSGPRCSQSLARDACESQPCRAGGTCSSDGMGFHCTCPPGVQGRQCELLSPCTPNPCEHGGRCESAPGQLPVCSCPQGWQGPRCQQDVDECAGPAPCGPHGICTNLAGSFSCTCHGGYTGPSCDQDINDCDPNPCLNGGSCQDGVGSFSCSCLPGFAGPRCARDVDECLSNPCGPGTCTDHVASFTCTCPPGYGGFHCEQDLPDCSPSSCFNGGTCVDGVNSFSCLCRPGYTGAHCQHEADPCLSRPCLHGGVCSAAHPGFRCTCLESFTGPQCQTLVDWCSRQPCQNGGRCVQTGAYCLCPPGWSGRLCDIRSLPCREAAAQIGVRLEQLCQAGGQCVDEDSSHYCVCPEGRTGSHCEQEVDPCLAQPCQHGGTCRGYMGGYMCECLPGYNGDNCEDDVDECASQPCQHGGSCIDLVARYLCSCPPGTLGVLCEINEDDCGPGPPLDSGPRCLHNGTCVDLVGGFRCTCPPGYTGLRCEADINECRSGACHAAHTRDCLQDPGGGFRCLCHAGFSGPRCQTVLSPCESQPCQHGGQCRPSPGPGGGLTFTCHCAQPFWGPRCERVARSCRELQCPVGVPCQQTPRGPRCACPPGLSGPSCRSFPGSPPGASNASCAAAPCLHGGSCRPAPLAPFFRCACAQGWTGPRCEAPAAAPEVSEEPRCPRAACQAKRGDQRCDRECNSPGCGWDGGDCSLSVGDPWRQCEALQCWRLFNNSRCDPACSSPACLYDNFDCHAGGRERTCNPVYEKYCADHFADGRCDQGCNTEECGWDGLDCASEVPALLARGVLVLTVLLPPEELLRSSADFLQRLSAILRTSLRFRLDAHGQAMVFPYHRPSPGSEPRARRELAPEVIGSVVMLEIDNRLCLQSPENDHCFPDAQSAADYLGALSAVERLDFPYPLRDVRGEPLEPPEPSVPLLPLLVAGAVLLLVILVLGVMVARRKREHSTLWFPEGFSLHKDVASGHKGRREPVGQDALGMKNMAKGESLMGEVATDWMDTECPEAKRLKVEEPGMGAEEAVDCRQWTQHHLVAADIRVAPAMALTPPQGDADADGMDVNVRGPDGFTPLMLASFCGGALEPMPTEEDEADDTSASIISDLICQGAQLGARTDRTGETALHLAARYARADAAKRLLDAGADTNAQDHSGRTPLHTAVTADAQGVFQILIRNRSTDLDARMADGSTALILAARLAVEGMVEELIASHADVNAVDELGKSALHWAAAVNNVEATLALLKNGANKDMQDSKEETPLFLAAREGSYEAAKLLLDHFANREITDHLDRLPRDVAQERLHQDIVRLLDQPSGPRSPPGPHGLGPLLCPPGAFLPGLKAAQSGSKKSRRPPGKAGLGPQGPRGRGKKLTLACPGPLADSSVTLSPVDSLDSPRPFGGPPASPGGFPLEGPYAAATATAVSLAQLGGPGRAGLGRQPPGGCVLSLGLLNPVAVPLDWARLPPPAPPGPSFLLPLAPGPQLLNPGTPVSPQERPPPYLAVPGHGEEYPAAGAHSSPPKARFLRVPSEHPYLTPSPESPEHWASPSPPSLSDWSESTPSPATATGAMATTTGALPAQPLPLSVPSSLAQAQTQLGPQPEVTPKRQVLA
SMILES,composite z-score [1],z-score [2],z-score [3],z-score [4],composite z-score [5],z-score [6],composite z-score [7],composite z-score [8],composite z-score [9],composite z-score [10]
C=C(COC)/C(=C/C[C@H](OC(=O)c1ccncc1)c1cccc(OCCO)c1)c1cc(C(=O)OC)ccc1OC,1.48,0.447 (inactive),-1.01 (inactive),-0.429 (inactive),1.95,0.973 (inactive),-0.128,0.604,0.679,-0.139
CS(=O)(=O)CCOC(=O)C1=CC(c2ccc(CO)cc2)=CC(C2CC2)N(Cc2cc3c(cc2Br)OCO3)C=C1C(=O)OCCS(C)(=O)=O (stereo not given),1.47,-0.938 (inactive),-6.09 (inactive),-0.247 (inactive),2.83,0.514 (inactive),0.17,0.782,0.929,0.0796
O=C1N(CCS(=O)(=O)c2ccccc2)Cc2ccccc2[C@H]2OC(c3ccc(OCCCO)cc3)=N[C@@]12CCS(=O)(=O)c1ccccc1,1.57,1.91 (inactive),1.62 (inactive),8.55 (active),3.01,-0.409 (inactive),0.417,0.894,1.06,0.162
CC(c1ccccc1)C(O)C1C=CC2C(=O)NC(=O)C2N1Nc1ccccn1 (stereo not given),1.43,0.978 (inactive),0.704 (inactive),1.17 (inactive),1.52,-0.88 (inactive),0.136,0.361,1.12,-0.0159
COc1ccc(CCNC(=O)[C@@]2(Sc3ccc(C)cc3)CC(=O)N(Cc3ccccc3Cl)[C@@H]2c2ccc(CO)cc2I)cc1,1.26,-1.62 (inactive),-3.24 (inactive),1.72 (inactive),1.8,0.68 (inactive),0.0349,-0.284,-0.788,-0.185
NC(=O)NCC#Cc1ccc2c(c1)[C@]1(C(=O)N2)[C@H](C(=O)NC[C@H](O)c2ccccc2)[C@H]2C(=O)O[C@H](c3ccccc3)[C@H](c3ccccc3)N2[C@@H]1c1ccc(O)cc1,1.39,1.94 (inactive),1.06 (inactive),3.72 (inactive),2.9,-0.412 (inactive),0.138,1.27,1.13,0.151
Cc1ccc([C@H]2C(C(=O)O)=C[C@@H](C)N2S(=O)(=O)c2ccc(C)cc2)cc1,0.896,-0.495 (inactive),-0.812 (inactive),-0.422 (inactive),3.71,-0.291 (inactive),0.0754,-0.24,-0.546,-0.165
CCCCC=C[C@@H](NC(=O)c1ccc(C(=O)OC)cc1)c1ccccc1,1.29,-0.381 (inactive),-1.22 (inactive),0.771 (inactive),2.46,-0.894 (inactive),0.145,0.454,1.02,-0.0936
O=C(NCc1ccccc1)[C@]1(CCS(=O)(=O)c2ccccc2)N=C(c2ccc(OCCCO)cc2)O[C@@H]1c1ccccc1,1.57,0.63 (inactive),0.194 (inactive),36.9 (active),1.78,0.887 (inactive),-0.0552,0.204,1.07,0.219
CC(=O)NCCCC[C@@H]1NC(=O)[C@@H]2C[C@H](C(=O)NCCCCCCNC(=O)CS)[C@H](c3ccc(O)cc3)N2C1=O,1.5,0.372 (inactive),-0.804 (inactive),0.778 (inactive),1.46,-0.581 (inactive),-0.103,0.171,0.0726,-0.142
C=CC[C@@]1(C(=O)O)N=C(c2ccc(OCCCO)cc2)O[C@@H]1c1ccccc1N=[N+]=[N-],1.23,0.0908 (inactive),-0.594 (inactive),-1.46 (inactive),3.24,0.0672 (inactive),0.23,-0.203,-0.231,-0.0225
COC(=O)c1ccc(C23CC2(C(NP(=O)(c2ccccc2)c2ccccc2)c2ccccc2)C3)cc1 (stereo not given),0.214,-2.72 (inactive),-1.76 (inactive),-0.789 (inactive),3.18,0.259 (inactive),0.888,0.13,1.07,0.0632
O=C1O[C@@H](c2ccccc2)[C@@H](c2ccccc2)N2[C@@H](c3ccc(O)cc3)[C@]3(C(=O)Nc4ccc(C#CC5=CCCCC5)cc43)[C@@H](C(=O)O)[C@H]12,1.53,-2.6 (inactive),-3.2 (inactive),-2.21 (inactive),2.86,3.68 (inactive),0.246,0.878,0.925,-0.0315
COC(=O)[C@@]1(Cc2ccccc2)[C@H]2c3cc(C(=O)N4CCCC4)n(C)c3C[C@H]2CN1C(=O)c1ccccc1,0.0683,0.29 (inactive),0.68 (inactive),0.0928 (inactive),3.35,0.391 (inactive),0.0165,0.0182,0.732,0.287
COc1ccc(CCNC(=O)[C@@H]2c3ccccc3C(=O)N(Cc3ccc(OC(F)(F)F)cc3)[C@H]2c2ccc(CO)cc2)cc1,1.55,-0.392 (inactive),-0.51 (inactive),-0.0066 (inactive),2.48,-0.652 (inactive),-0.169,0.54,0.342,-0.0967
COc1ccc([Si](C)(C)[C@@H]2[C@@H](CC(=O)N3CCC[C@H]3CO)O[C@]3(C(=O)N(C)c4c(Br)cc(C)cc43)[C@H]2C)cc1,1.32,-1.69 (inactive),-0.328 (inactive),-0.827 (inactive),2.52,-0.861 (inactive),-0.0657,0.804,0.93,-0.0831
CCCNC(=O)[C@@]1(c2ccc([N+](=O)[O-])cc2)CC(=O)N(CC23CC4CC(CC(C4)C2)C3)[C@@H]1c1ccc(CO)cc1,0.89,-0.057 (inactive),-0.403 (inactive),4.67 (inactive),0.907,0.156 (inactive),0.164,0.701,0.305,0.105
[N-]=[N+]=NCc1ccccc1C[C@]1(C(=O)NCC(O)CO)N=C(c2ccc(OCCCO)cc2)O[C@H]1c1ccccc1N=[N+]=[N-] (stereo not given in full),-0.384,0.727 (inactive),0.325 (inactive),2.77 (inactive),2.61,1.02 (inactive),0.679,-0.761,-0.25,0.428
COc1ccc(C#Cc2ccc3c(c2)[C@]2(C(=O)N3)[C@H](C(=O)NC[C@H](O)c3ccccc3)[C@H]3C(=O)O[C@H](c4ccccc4)[C@H](c4ccccc4)N3[C@@H]2c2ccc(OCCO)cc2)cc1,1.49,2.85 (inactive),1.64 (inactive),4.35 (inactive),2.96,-0.508 (inactive),-0.22,1.52,1.09,-0.0746
COCCOC(=O)N1C(=O)[C@@]2(c3cc(C#CCC(C(=O)OC)C(=O)OC)ccc31)[C@H](c1ccc(O)cc1)N1[C@H](c3ccccc3)[C@H](c3ccccc3)OC(=O)[C@H]1[C@@H]2C(N)=O,1.28,-0.151 (inactive),0.431 (inactive),0.291 (inactive),3.06,-0.138 (inactive),0.216,0.604,0.828,0.0717
COc1ccc(C(=O)Nc2cccc(CN3C(=O)[C@]4(O[C@H](CC(=O)N5CCC[C@H]5CO)[C@@H]([Si](C)(C)c5ccc(OC)cc5)[C@@H]4C)c4ccccc43)c2)cc1,1.38,-0.979 (inactive),-0.22 (inactive),-0.378 (inactive),2.34,0.44 (inactive),-0.181,0.467,0.869,-0.157
CC(C)N1C(=O)c2ccccc2[C@@H](C(=O)NCCCN(C)C)[C@@H]1c1ccc(CO)cc1,-0.468,-0.545 (inactive),-0.672 (inactive),-0.181 (inactive),1.3,-1.04 (inactive),0.196,-0.879,-0.807,-0.0435
C#CCN(C(/C=C/c1ccccc1)CO)C(C(=O)O)c1ccccc1 (stereo not given),-1.05,0.339 (inactive),-1.13 (inactive),0.148 (inactive),-0.595,2.19 (inactive),-0.0849,0.274,-0.715,-0.101
CC(C)=CCCC(C)=CC(O)C1C=CC2C(=O)N(c3ccccc3)C(=O)C2N1Nc1ccccc1 (stereo not given),0.967,0.316 (inactive),0.171 (inactive),1.02 (inactive),2.89,-1.99 (inactive),0.201,-0.196,1.04,0.438
COC(=O)[C@@]1(Cc2ccccc2N=[N+]=[N-])COC(c2ccc(OCCCO)cc2)=N1,1.24,-1.33 (inactive),-11 (active),-1.99 (inactive),2.08,-0.574 (inactive),0.137,-0.353,0.0418,-0.0762
COC(=O)[C@@]1(Cc2ccccc2)[C@H]2c3cc(C(=O)N4CCCC4)n(Cc4ccc(C)o4)c3C[C@H]2CN1C(=O)c1ccccc1,-0.179,-0.619 (inactive),0.122 (inactive),-0.564 (inactive),2.6,-0.564 (inactive),-0.0127,0.231,0.622,0.0226
